Bioassay records as filed in PubChem BioAssay.
The list is a sample of the results.
aSyn 5UTR act – Activators via SNCA 5'UTR binding, MLPCN. alpha-synuclein 5'UTR reporter, activators screen. activity score, % (tested at 7.5 µM), hits read low. 7.1% of 300,000 active. AID 1814, 2009; in the data active means activity score below about -60%
Hits are given with their value; n = inactive.

SMILES | aSyn 5UTR act
O=C(NC(=S)Nc1ccccc1Cl)c1ccco1 | -112
COc1ccc(C(=O)Cc2ccc3c(c2)OCO3)c(O)c1 | -107
Cc1ccc(C2NC(=O)c3ccccc3N2)s1 (stereo not given) | -168.1
COCCNC(=O)c1cc(-c2cccs2)on1 | -289.1
COc1ccccc1C(=O)/C=C/c1ccc(N2CCCCC2)c([N+](=O)[O-])c1 | -216
c1ccc(-n2ncc3c(NCC4CCCO4)ncnc32)cc1 (stereo not given) | -132
Cc1ccc(-c2csc(-c3ccncc3)n2)cc1 | -213.2
COc1ccc(OCc2cc(C(=O)N3CCN(CC4CC4)CC3)no2)c(Cl)c1 | -87
CC(=O)c1cccc(NC(=O)Nc2nc(C)cc(C)n2)c1 | -85
Cc1noc(C(=O)Nc2ccc3c(c2)OCO3)c1Cl | -205.2
COc1ccc(OC)c2sc(N(CCCN(C)C)C(=O)c3ccc(S(=O)(=O)N4CCc5ccccc5C4)cc3)nc12 | n
O=C1c2ccccc2-c2c1nc1c([n+]2[O-])CCCC1 | -97
COc1cc(/C=N/NC(=O)c2ccoc2C)cc(OC)c1OC | -80.7
CC(=O)c1cccc(NC(=O)c2ccc3c(Cl)c4c(nc3c2)CCCC4)c1 | -83
O=C(Oc1ccc(-c2nccc(-c3ccccn3)n2)cc1)c1cccc(C(F)(F)F)c1 | -140
COc1ccccc1C(=O)Nc1ccc(N2CCN(S(C)(=O)=O)CC2)cc1 | -75.6
C=CCNC(=O)c1cc2c(=O)n3ccccc3nc2s1 | -218
O=C(O)Cc1sc(Nc2ccccc2)nc1-c1ccc(Cl)cc1 | -149.4
Cc1cc(NC(=O)/C=C/c2ccccc2)no1 | -156
Cc1cc(N2CCOCC2)nc2ccc(NC(=S)NC(C)C)cc12 | -93.5
O=C1CN(C(=O)c2cccc(Br)c2)c2ccccc2N1 | -84.6
CS(=O)(=O)c1ccc2nc(NC(=O)Nc3ccccc3F)sc2c1 | -109
CCCCCCc1ccc(-c2ncc(N)cn2)cc1 | -68
Cc1ccc(C(=O)c2coc3ccc(O)cc23)cc1 | -64
O=C(Nc1ccccn1)c1csc2c1CCCC2 | -163
SMILES | aSyn 5UTR act
Cc1ccc(CNC(=O)/C=C/c2cccs2)cc1 | -184
CCOC(=O)c1cnc2c(OC)cccc2c1N1CCN(c2ccccc2OC)CC1 | n
Cc1ccc(Cn2c(O)c(N=NC(=S)Nc3ccccc3F)c3ccccc32)cc1 | n
Nc1nnc(COc2ccc(Br)cc2Br)s1 | -98
CCOC(=O)c1c(Cc2ccccc2)c[nH]c1C | -74.8
N#CC1CC(c2ccccc2)Nc2cc(Cl)ccc2N1 (stereo not given) | -331
COCCNc1c(-c2ccc(OC)cc2)nc2ccc(Cl)cn12 | -117
COc1cccc(NC(=S)N2CCC(c3ccc(C)cc3)C2)c1 (stereo not given) | -66
O=C(Nc1ccc(-c2nnn(CC(=O)N3CCN(C(=O)c4ccco4)CC3)n2)cc1)c1ccccc1F | -71
Cc1cnc(NC(=O)c2ccncc2)s1 | -65
CC1CC(C)CN(CCCNC(=O)c2ccc3nc(N4CCCCC4)sc3c2)C1 (stereo not given) | -273
CC1=CN2C(=N)/C(=C/c3ccc(C)o3)C(=O)N=C2S1 | -80
O=C(Nc1ccccc1C(F)(F)F)c1ccc2nccnc2c1 | -89
O=C(Nc1cccc2c1CCCC2)c1cc([N+](=O)[O-])ccc1Cl | -79
Nc1nc(CSc2ncn(-c3ccccc3)n2)cs1 | -153.7
CCSc1nnc(NC(=O)C2CCCCC2)s1 | -98
O=[N+]([O-])/C=C/c1cn(Cc2ccc(F)cc2)c2ccccc12 | n
Cc1ccc(/C=C/C(=O)Nc2nccs2)o1 | -157
Cc1ccc(C(=O)Oc2ccc(-c3nccc(-c4ccccn4)n3)cc2)cc1 | -144
CCc1ccc(-c2cc(C(=O)N3N=C(C(F)F)CC3(O)C(F)F)c3ccccc3n2)cc1 (stereo not given) | -68
COc1ccccc1N(CC(=O)N/N=C/c1c(O)ccc2ccccc12)S(C)(=O)=O | n
O=C(Nc1ccc2c(c1)OCO2)c1n[nH]c(=O)c2ccccc12 | -140
O=[N+]([O-])c1ccc2nc(/C=C/c3ccc(Cl)cc3)[nH]c2c1 | -151
O=C(NCc1cccnc1)Nc1ccc(Cl)c(Cl)c1 | -110
COc1cc2[nH]c3c(=O)n4c(nc3c2cc1OC)SCCC4 | -97
SMILES | aSyn 5UTR act
CNc1ncc(C(=O)c2ccc(Cl)c(Cl)c2)s1 | -149
S=C(Nc1cccc2ccccc12)NC1CCCCC1 | -195
Cn1nc(-c2ccc(Cl)cc2)c2cc(C(=O)NCCN3CCOCC3)sc21 | -107
COc1ccc(-c2cc3c(=O)n(CC(=O)NCc4ccc(F)cc4)ncn3n2)cc1 | -75
S=C(Nc1ccc(OCc2ccccc2)cc1)Nc1cccc(Cl)c1Cl | -102
O=C(Nc1cccc(-c2cn3ccccc3n2)c1)c1cnccn1 | -87
Cc1nc2ccc(C(=O)OCc3ccccc3Br)cc2nc1C | -166.3
COc1ccc(/C=C/C2=NN(C)C(=O)CC2)cc1 | -120
FC(F)Sc1ccc(NC(=S)NC2CCCCC2)cc1 | -109.3
CCNC(=S)Nc1ccc2c(c1)oc1ccccc12 | -165
O=C(NC12CC3CC(CC(C3)C1)C2)c1ccc([N+](=O)[O-])o1 | -200
O=C(c1ccccc1)c1ccc2cc(O)ccc2c1 | -231.0
O=C(Nc1ccc(Cl)cc1)Nc1ccccc1CC[N+](=O)[O-] | -97
Brc1ccc(-c2nc3ccccc3s2)s1 | -115
Cc1ccc(OCc2nc(-c3cccs3)no2)c([N+](=O)[O-])c1 | -64
Cc1cc(C)nc(NC(=O)CSc2nc3ccccc3s2)n1 | -203.1
CCCc1cc(C(=O)Nc2ccc(OC)cc2[N+](=O)[O-])cs1 | -100
O=C(COc1ccccc1Cl)Nc1ccc2c(c1)OCCO2 | -151
O=c1sc(Nc2ccccc2)nc2ccsc12 | -111
COc1ccc(N2CS(=O)(=O)/C(=C/N(C)C)C2=O)cc1 | -93
OCc1cc(Br)ccc1OCc1nc2ccccc2s1 | -70.3
CCCn1c(C)cc(C(=O)COc2ncnc3sccc23)c1C | -149.6
Cc1cccc(C=Nc2ccc3c(c2)oc2ccccc23)c1O | -166.0
CN(C)c1ccc(NC(=S)NCC2CCCO2)cc1 (stereo not given) | -101.0
Cc1cccc(-n2ncc3c(NC4CCCCC4)ncnc32)c1 | -90
SMILES | aSyn 5UTR act
COc1ccc2c(c1)O/C(=C\c1sccc1C)C2=O | -197.8
CC(=O)c1ccc(NC(=O)CCc2nnc3ccc(N4CCCC4)nn23)cc1 | -95
CN(C1=C(NC(=O)c2ccc(Cl)cc2)C(=O)c2ccccc2C1=O)c1ccccc1 | -83
O=C(N/N=C/c1ccc(N2CCOCC2)cc1)c1ccccn1 | -103
COc1ccc(/C=C2\SC(=O)N(CCNC(=O)Cn3cnnn3)C2=O)cc1 | -186.6
CCN1CCN(C(=O)c2cc3c(-c4ccc(Cl)cc4)nn(C)c3s2)CC1 | -68
O=Cc1ccccc1OCc1ccc2c(c1)OCO2 | -258
Cc1ccc(C(=O)c2coc3ccc(O)c(Cl)c23)cc1 | -163
CC(=O)c1ccc(Nc2c3c(nc4ccccc24)CCCC3)cc1 | -195
Cc1cc2c(NCCc3ccccc3)ncnc2s1 | -64
